Drawing on PubChem BioAssay (NCATS), this text covers Potency for 24 compounds.

The target of experiment [1] is Calcium and integrin-binding protein 1 (Homo sapiens) (UniProt Q99828). Briefly: Primary qHTS for Identification of Calcium Integrin Binding Protein 1 (CIB1) Competitor (AID 1508620).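 Note: GST tagged CIB1 binding a fluorescein labelled alphaIIb integrin peptide tracer; top concentration of the series differs between compounds.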 Summed up:
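Fluorescence polarization competition: GST-tagged CIB1 (1 uM final) preincubated with compound 15 min at room temperature, then FITC-labelled alphaIIb peptide (100 nM final) added. After 15 min at room temperature, polarization read at Ex 480/Em 540.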
(In qHTS, concentration-response curves come from the screen itself.)

In experiment [2] the target is Cytochrome P450 2C9 (Homo sapiens) (UniProt P11712). Briefly: Cytochrome P450 family 2 subfamily C member 9 (CYP2C9) small molecule antagonists: luciferase biochemical (cell-free) qHTS assay (AID 1645842; active = well fitted curve in the direction sought with a large enough effect in the repeat runs; an effect the other way counts as inactive or inconclusive; note: nearly all actives have a fitted effect of over 55% in size; note: potency is the fitted concentration of half-maximal effect). Summed up: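 P450-Glo CYP2C9 system: proluciferin substrate with enzyme in mix containing 0.4% BSA, 10 min at room temperature, then NADPH regeneration solution added and incubated 1 h at 37C. Detection reagent stopped reaction; luminescence read after 20 min as RLU.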
Sequence of Cytochrome P450 2C9 (Homo sapiens) (P11712 whole entry, looked up): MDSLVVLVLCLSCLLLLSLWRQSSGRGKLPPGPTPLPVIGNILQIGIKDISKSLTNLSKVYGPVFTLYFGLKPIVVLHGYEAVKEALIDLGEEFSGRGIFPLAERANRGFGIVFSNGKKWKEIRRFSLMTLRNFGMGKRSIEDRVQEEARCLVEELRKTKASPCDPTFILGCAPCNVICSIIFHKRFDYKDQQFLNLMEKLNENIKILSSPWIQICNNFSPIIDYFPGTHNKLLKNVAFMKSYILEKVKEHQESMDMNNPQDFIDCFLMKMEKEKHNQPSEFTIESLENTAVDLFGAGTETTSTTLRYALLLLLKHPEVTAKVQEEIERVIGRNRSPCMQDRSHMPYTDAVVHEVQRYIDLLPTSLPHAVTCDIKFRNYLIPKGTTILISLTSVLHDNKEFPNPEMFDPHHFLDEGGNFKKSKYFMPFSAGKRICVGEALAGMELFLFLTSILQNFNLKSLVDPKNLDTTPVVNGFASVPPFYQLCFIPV

Experiment [3] is described as follows: Primary qHTS for inhibitors of nuclear receptor binding SET domain protein 2 (NSD2) in an isogenic RCH-ACV NSD2 p.E1099K mutant (9B) (AID 1645876). Note: nearly all actives have a fitted effect of over 70% in size.
A short description of experiment [4]: Primary qHTS for inhibitors of nuclear receptor binding SET domain protein 2 (NSD2) in an RCH-ACV wild type WT cells (2C) (AID 1645877). Note: nearly all actives have a fitted effect of over 70% in size.

Results filed as inconclusive are left out. The source made the active and inactive calls. Unless noted, calls come from the whole dose curve; as a rule, active = well fitted curve in the direction sought with a large enough effect; inconclusive = small, poorly fitted or top-dose-only effect, or another doubt; inactive = no such curve, though single readings can be large; an effect the other way counts as inactive or inconclusive.

Sequence of Calcium and integrin-binding protein 1 (Homo sapiens) (Q99828 whole entry, looked up): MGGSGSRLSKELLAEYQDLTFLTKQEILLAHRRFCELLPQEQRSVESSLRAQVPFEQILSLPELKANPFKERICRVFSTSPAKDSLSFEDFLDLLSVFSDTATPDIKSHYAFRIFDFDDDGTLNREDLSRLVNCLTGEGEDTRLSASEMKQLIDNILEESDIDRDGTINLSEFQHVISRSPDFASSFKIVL

Turning to `CCCCS(=O)(=O)NC(Cc1ccc(OCCCCC2CCNCC2)cc1)C(=O)O` (stereo not given), the Potency entry in experiment [1], in experiment [2], in experiment [3] and in experiment [4] was “inactive” throughout.
For the compound `COC(=O)Cn1nc(-c2cccc(OC)c2)c2ccccc21`, the Potency result in experiment [1], in experiment [3] and in experiment [4] was “inactive” each time. Further, in experiment [2], the Potency was 13.5 µM (active).
`CCC[C@H](N[C@@H](C)C(=O)N1[C@H](C(=O)O)C[C@@H]2CCCC[C@@H]21)C(=O)O`: the Potency entry in experiment [1], in experiment [2], in experiment [3] and in experiment [4] was “inactive” throughout.
With `Cc1ccc(C)c(NC(=O)CNS(=O)(=O)c2ccc3[nH]c(=O)oc3c2)c1`, the Potency result in experiment [1], in experiment [2], in experiment [3] and in experiment [4] was “inactive” throughout.
Take `CC1(C)[C@H]2C[C@H](C/C=C\CCCC(=O)O)[C@@H](NC(=O)c3csc4ccc(O)cc34)[C@@H]1C2`: the Potency entry in experiment [1], in experiment [3] and in experiment [4] was “inactive” throughout. Besides, in experiment [2], the Potency was 1.34 µM (active).
Consider `Cc1oc2nc3c(c(NC(=O)CN4CCCC4=O)c2c1C)CCCC3`, for which the Potency result in experiment [1], in experiment [2], in experiment [3] and in experiment [4] was “inactive” each time.
Take `CCOC(=O)COc1ccc2c(c1)C[C@@H](NC[C@H](O)c1cccc(Cl)c1)CC2`: the Potency entry in experiment [1], in experiment [3] and in experiment [4] was “inactive” throughout. The Potency in experiment [2] is 16.9 µM (active).
On to `Cn1cc(CCn2cnc(-c3cnn(C)c3)c2-c2ccc(C#N)cc2)cn1`, for which the Potency result in experiment [1], in experiment [2], in experiment [3] and in experiment [4] was “inactive” in each case.
With `Fc1ccccc1-c1nc2ccn(Cc3ccc(-c4ccc(C(F)(F)F)cc4C(F)(F)F)nn3)cc-2n1`, the Potency entry in experiment [1], in experiment [3] and in experiment [4] was “inactive” throughout. The Potency in experiment [2] is 23.9 µM (active).
As to `CN1CCN(C2=Nc3ccccc3Nc3ccc(O)cc32)CC1`, the Potency result in experiment [1], in experiment [2], in experiment [3] and in experiment [4] was “inactive” throughout.
With `Cc1cn(-c2cc(NC(=O)c3ccc(C)c(Nc4nccc(-c5cnccn5)n4)c3)cc(C(F)(F)F)c2)cn1`, the Potency result in experiment [1], in experiment [3] and in experiment [4] was “inactive” each time. The Potency in experiment [2] is 1.51 µM (active).
Consider `COc1ccc(-n2c(SCC#N)nc3sc4c(c3c2=O)CCCC4)cc1`, for which the Potency result in experiment [1], in experiment [3] and in experiment [4] was “inactive” in each case. The Potency in experiment [2] is 4.77 µM (active).
In the case of `Cc1nnc(-c2sc(NC(=O)[C@H](C(C)C)n3c(=O)[nH]c4ccccc4c3=O)nc2C)o1`, the Potency entry in experiment [1], in experiment [3] and in experiment [4] was “inactive” throughout. Besides, the Potency in experiment [2] was 9.52 µM (active).
With `O=C(CC1CC(c2ccc(F)cc2F)=NO1)N1CCOCC1` (stereo not given), the Potency entry in experiment [1], in experiment [2], in experiment [3] and in experiment [4] was “inactive” each time.
Regarding `O=C(Nc1cc(-c2ccccc2)nn1-c1ccccc1)c1ccc([N+](=O)[O-])cc1`, the Potency result in experiment [1], in experiment [3] and in experiment [4] was “inactive” throughout. Further, the Potency in experiment [2] is 1.51 µM (active).
With `c1cc(-c2cc(C3CCNCC3)[nH]n2)ccn1`, the Potency result in experiment [1], in experiment [2], in experiment [3] and in experiment [4] was “inactive” each time.
For the compound `O=C(N[C@H](Cc1ccccc1)C(=O)O)c1sc2cc(F)ccc2c1Cl`, the Potency result in experiment [1], in experiment [3] and in experiment [4] was “inactive” each time. Also, in experiment [2], the Potency is 16.9 µM (active).
As to `COc1ccc(-n2c(=O)[nH]c3cc(C(=O)NCc4ccc(Cl)cc4)sc3c2=O)nc1OC`, the Potency result in experiment [1], in experiment [3] and in experiment [4] was “inactive” throughout. For the same compound, the Potency in experiment [2] is 9.52 µM (active).
With `N#Cc1cccc(-c2nc(-c3cccnc3)no2)c1`, the Potency entry in experiment [1], in experiment [3] and in experiment [4] was “inactive” in each case. In experiment [2], the Potency was 4.65 µM (active).
Regarding `O=C(c1c2ccccc2cc2ccccc12)N1CCC(N2CCC[C@@H](C(=O)N3CCOCC3)C2)CC1`, the Potency entry in experiment [1], in experiment [2], in experiment [3] and in experiment [4] was “inactive” each time.
As to `COc1ccc(OC)c(C2C(C#N)=C(N)Oc3n[nH]c(-c4ccc5ccccc5c4)c32)c1` (stereo not given), the Potency result in experiment [1], in experiment [3] and in experiment [4] was “inactive” in each case. Besides, the Potency in experiment [2] was 10.7 µM (active).
For the compound `CC[C@H](NC(=O)c1c(O)c(-c2ccccc2)nc2ccccc12)c1ccccc1`, the Potency result in experiment [1] and in experiment [3] was “inactive” in each case. Further, the Potency in experiment [2] is 16.9 µM (active).
In the case of `Cc1cc(C(=O)N2Cc3cnn(C)c3Nc3ccccc32)ccc1CNC(=O)N1CCN(Cc2cc(O)cc(O)c2)CC1`, the Potency result in experiment [1], in experiment [3] and in experiment [4] was “inactive” in each case. Further, the Potency in experiment [2] was 2.39 µM (active).
Regarding `CCCCNc1nc(N)c2[nH]c(=O)n(Cc3ccc(OCCN(C)C)nc3)c2n1`, the Potency entry in experiment [1], in experiment [2], in experiment [3] and in experiment [4] was “inactive” each time.
